# Results as given in the supplement of paper PMC10127200.
# Counter-ions that a name gives are not always drawn.
# Experiments:
# Experiment in all cases: Euclidean distance of Cell Painting phenotypic profile (signed KS, 77 features) to DMSO centroid (dimensionless distance); 5 or 10 uM (library dependent); higher = stronger phenotypic change vs DMSO (phenoactivity)
# Settings in all cases: 48 h
# 786-O = system: 786-O
# Summary of the method: (§1)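 Stained cells were imaged confocally at 20X with 9 fields per well, after 48 h of exposure to library compounds at 10 or 5 uM (set by library; 0.1% DMSO final). The cells were five cancer lines and a healthy fibroblast line. From the images, Harmony extracted 77 features, each expressed as a signed Kolmogorov-Smirnov statistic relative to same-plate vehicle wells. Phenoactivity is measured as Euclidean distance to the median vehicle profile, using plate-position-corrected, correlation-weighted profiles averaged across replicates at the top dose.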
# A549 = system: A549
# Summary of the method: as §1
# DU145 = system: DU145
# Summary of the method: as §1
# FB = system: FB
# Summary of the method: as §1
# HEPG2 = system: HEPG2
# Summary of the method: as §1
# OVCAR4 = system: OVCAR4
# Summary of the method: as §1
SMILES,Euclidean distance (786-O),Euclidean distance (A549),Euclidean distance (DU145),Euclidean distance (FB),Euclidean distance (HEPG2),Euclidean distance (OVCAR4)
CO/N=C(\C(=O)N[C@@H]1C(=O)N2C(C(=O)O)=CCS[C@H]12)c1csc(N)n1 [Ceftizoxime],1.04,1.74,0.987,1.24,0.67,1.56
CCNC(=O)c1noc(-c2cc(C(C)C)c(O)cc2O)c1-c1ccc(CN2CCOCC2)cc1,2.96,2.83,3.5,2.77,3.91,2.67
Cc1ccccc1C(=O)Nc1ccc(C(=O)N2CCCC(O)c3cc(Cl)ccc32)c(C)c1 (stereo unspecified) [Tolvaptan],1.6,0.937,0.873,1.14,0.957,0.738
CCOC(=O)C1=C[C@]2(CC)CCCN3CCc4c(n1c1ccccc41)[C@@H]32 [Vinpocetine],1.12,0.68,0.699,0.994,0.98,1.81
CS(=O)(=O)OCCCCOS(C)(=O)=O [Busulfan],1.22,0.648,0.667,0.953,0.977,1.95
CCC1(O)C(=O)OCc2c1cc1n(c2=O)Cc2c-1nc1ccccc1c2CCNC(C)C (stereo unspecified) [Belotecan (CKD-602) hydrochloride],4.55,3.8,3.52,3.19,3.12,3.62
CCC(=O)OCC(=O)[C@@]1(OC(=O)CC)[C@@H](C)C[C@H]2[C@@H]3CCC4=CC(=O)C=C[C@]4(C)[C@@]3(Cl)[C@@H](O)C[C@@]21C [Beclomethasone dipropionate],1.09,2.14,2.46,1.95,0.575,1.8
CCOCc1nc2c(N)nc3ccccc3c2n1CC(C)(C)O [Resiquimod],1.35,1.05,1.47,0.954,0.587,1.19
N#Cc1c(Oc2ccc(F)c(NC(=O)Cc3cccc(C(F)(F)F)c3)c2)ccc2nc(NC(=O)C3CC3)sc12,2.61,2.09,0.85,1.19,1.22,2.04
CC1(C)S[C@@H]2[C@H](NC(=O)COc3ccccc3)C(=O)N2[C@H]1C(=O)O [Penicillin V potassium salt],1.25,1.22,1.35,0.767,0.481,1.67
CS(=O)(=O)CCNCc1ccc(-c2ccc3ncnc(Nc4ccc(OCc5cccc(F)c5)c(Cl)c4)c3c2)o1 [Lapatinib],4.13,3.1,2.2,2.22,3.72,3.77
O=C(NCC(O)CO)c1c(I)c(C(=O)NCC(O)CO)c(I)c(N(CCO)C(=O)CO)c1I (stereo unspecified) [Ioversol],0.684,0.636,0.983,0.679,0.876,1.14
CNC(=C[N+](=O)[O-])NCCSCc1csc(CN(C)C)n1 [Nizatidine],1.68,1.53,2.02,0.759,1.7,1.18
CCS(=O)(=O)c1cccc(-c2cc(C(=O)NC3CCN(C)CC3)c(C)c3[nH]c4ncc(C)cc4c23)c1,3.1,3.9,2.89,3.63,2.3,2.17
CC(C)CCCCC(=O)N[C@@H](CCN)C(=O)N[C@H](C(=O)N[C@@H](CCN)C(=O)N[C@H]1CCNC(=O)[C@H]([C@@H](C)O)NC(=O)[C@H](CCN)NC(=O)[C@H](CCN)NC(=O)[C@H](CC(C)C)NC(=O)[C@@H](Cc2ccccc2)NC(=O)[C@H](CCN)NC1=O)[C@@H](C)O [Polymyxin B sulphate],1.64,0.815,1.39,1.53,0.717,0.928
C#C[C@]1(O)CC[C@H]2[C@@H]3CCC4=CC(=O)CC[C@@H]4[C@H]3CC[C@@]21C [Norethindrone],1,0.864,0.791,1.2,0.575,1.29
C=CC(=O)N1CCC([C@@H]2CCNc3c(C(N)=O)c(-c4ccc(Oc5ccccc5)cc4)nn32)CC1 [Zanubrutinib (BGB-3111)],1.58,1.45,2.15,1.57,0.671,1.72
O=C(NNc1nc2cc(F)ccc2n2cccc12)c1cnccn1,3.74,2.78,2.25,3.85,2.84,5.56
Cc1ccc(-c2nc(N)nc3c2nnn3Cc2cccc(CO[C@H]3CCOC3)n2)o1,0.843,0.446,0.81,1.32,0.731,0.627
CC(C)(C)c1[nH]cnc1/C=c1\[nH]c(=O)/c(=C/c2ccccc2)[nH]c1=O [Plinabulin (NPI-2358)],3.18,3.25,4.17,2.89,4.1,2.86
O=c1c2ccccc2nc2n1CCc1c-2[nH]c2ccccc12 [Rutaecarpine],0.752,1.05,1.52,1.22,1.08,1.48
Cc1[nH]nc2ccc(-c3cncc(OC[C@@H](N)Cc4ccccc4)c3)cc12,4.66,4.28,3.94,5.02,3.37,5.52
CC(C(O)c1ccc(O)cc1)N1CCC(Cc2ccccc2)CC1 (stereo unspecified) [Ifenprodil Tartrate],0.976,0.88,0.955,1.22,0.958,0.965
C[C@H](Nc1ccc(C#N)n(C)c1=O)c1cc2cc(Cl)ccc2[nH]c1=O [Olutasidenib (FT-2102)],1.42,0.866,0.784,1.36,0.641,1.06
CC(C)C(=O)OCC(=O)[C@@]12O[C@H](C3CCCCC3)O[C@@H]1C[C@H]1[C@@H]3CCC4=CC(=O)C=C[C@]4(C)[C@H]3[C@@H](O)C[C@@]12C [Ciclesonide],1.71,2.49,2.88,2.36,2.25,2.09
CS(=O)(=O)CCNCc1ccc(-c2ccc3ncnc(Nc4ccc(OCc5cccc(F)c5)c(Cl)c4)c3c2)o1 [Lapatinib ditosylate monohydrate],4.93,3.12,2.25,2.59,3.3,3.37
